Experiments:
Assay in all cases: DAPPL (digital affinity profiling via proximity ligation, sequencing); 10 mM Tris-HCl pH 7.5, 50 mM NaCl, 1 mM DTT, 4% glycerol, room temperature, 30 min; GST-TFs on glutathione beads, 16-mer random dsDNA library, 0.1% formaldehyde crosslink after washing; high values mean tight binding
[1] = target: T1, FLI1 (Homo sapiens, UniProt Q01543 1-452); settings: protein: recombinant; tags: N-terminal GST; dsDNA, one strand shown
T1 sequence: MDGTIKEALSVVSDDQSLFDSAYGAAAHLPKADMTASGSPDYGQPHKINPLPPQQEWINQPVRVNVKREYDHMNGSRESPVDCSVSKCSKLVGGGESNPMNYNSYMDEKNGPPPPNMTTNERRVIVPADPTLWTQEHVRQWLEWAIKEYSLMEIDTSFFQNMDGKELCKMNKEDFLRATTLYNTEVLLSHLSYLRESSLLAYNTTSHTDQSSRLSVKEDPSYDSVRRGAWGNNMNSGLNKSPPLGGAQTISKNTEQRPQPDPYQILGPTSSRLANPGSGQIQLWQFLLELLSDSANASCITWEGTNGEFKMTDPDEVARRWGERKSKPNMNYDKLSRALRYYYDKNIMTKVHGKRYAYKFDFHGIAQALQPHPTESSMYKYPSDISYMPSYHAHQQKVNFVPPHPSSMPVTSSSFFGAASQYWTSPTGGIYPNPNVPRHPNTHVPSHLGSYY
Procedure, shortened: (§1)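 Human transcription factors fused to GST were expressed in yeast, captured on glutathione beads, given DNA barcodes and pooled with a GST-only negative control. Pools were incubated with 200 nmole of a 16-mer random double-stranded DNA library in Tris/NaCl/DTT/glycerol buffer at room temperature for 30 min. They were then washed, crosslinked with 0.1% formaldehyde, proximity-ligated (BsaI/T4 ligase, 1 h, 37 °C), PCR-amplified and sequenced on an Illumina NextSeq500. Binding signal is each 6-mer's read frequency for a factor divided by its frequency for the GST control.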

[2] = target: T2, ELK1 (Homo sapiens, UniProt P19419 1-428); settings: protein: recombinant; tags: N-terminal GST; dsDNA, one strand shown
T2 sequence: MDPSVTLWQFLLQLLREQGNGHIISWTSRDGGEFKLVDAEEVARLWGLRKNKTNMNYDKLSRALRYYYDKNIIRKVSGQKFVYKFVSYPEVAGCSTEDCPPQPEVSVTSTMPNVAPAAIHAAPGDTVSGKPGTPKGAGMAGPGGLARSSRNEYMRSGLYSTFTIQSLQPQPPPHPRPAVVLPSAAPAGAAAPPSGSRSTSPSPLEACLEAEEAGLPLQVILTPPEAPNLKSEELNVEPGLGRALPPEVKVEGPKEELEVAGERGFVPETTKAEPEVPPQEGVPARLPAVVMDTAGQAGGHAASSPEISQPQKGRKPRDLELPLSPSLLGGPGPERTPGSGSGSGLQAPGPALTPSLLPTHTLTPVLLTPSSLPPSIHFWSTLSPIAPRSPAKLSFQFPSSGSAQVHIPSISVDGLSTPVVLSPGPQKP
Procedure, shortened: as §1

[3] = target: T3, GABPA (Homo sapiens, UniProt Q06546 1-454); settings: protein: recombinant; tags: N-terminal GST; dsDNA, one strand shown
T3 sequence: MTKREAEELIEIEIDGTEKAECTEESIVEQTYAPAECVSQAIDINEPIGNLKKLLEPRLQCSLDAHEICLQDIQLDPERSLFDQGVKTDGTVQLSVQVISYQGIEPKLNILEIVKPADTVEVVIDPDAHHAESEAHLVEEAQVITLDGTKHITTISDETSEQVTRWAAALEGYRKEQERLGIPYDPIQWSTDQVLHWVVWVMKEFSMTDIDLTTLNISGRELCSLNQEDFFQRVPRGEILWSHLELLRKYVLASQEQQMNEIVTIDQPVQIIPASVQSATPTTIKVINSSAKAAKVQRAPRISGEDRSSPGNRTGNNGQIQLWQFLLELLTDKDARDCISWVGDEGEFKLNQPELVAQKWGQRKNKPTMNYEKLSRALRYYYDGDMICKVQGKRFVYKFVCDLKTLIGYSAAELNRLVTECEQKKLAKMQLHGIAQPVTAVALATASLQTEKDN
Procedure, shortened: as §1

[4] = target: T4, ERG (Homo sapiens, UniProt P11308 1-479); settings: protein: recombinant; tags: N-terminal GST; dsDNA, one strand shown
T4 sequence: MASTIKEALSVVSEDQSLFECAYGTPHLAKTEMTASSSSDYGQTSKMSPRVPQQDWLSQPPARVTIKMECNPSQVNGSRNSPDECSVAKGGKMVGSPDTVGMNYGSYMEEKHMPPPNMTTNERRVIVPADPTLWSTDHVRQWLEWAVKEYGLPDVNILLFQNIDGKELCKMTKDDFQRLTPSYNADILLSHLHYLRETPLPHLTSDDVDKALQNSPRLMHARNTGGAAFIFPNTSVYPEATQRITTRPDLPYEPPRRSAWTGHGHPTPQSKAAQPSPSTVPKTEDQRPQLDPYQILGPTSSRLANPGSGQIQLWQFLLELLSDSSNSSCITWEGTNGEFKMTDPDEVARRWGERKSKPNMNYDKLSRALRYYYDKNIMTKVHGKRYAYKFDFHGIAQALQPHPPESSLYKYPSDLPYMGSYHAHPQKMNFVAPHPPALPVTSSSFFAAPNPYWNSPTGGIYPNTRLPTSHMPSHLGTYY
Procedure, shortened: as §1

[5] = target: ELF1 (Homo sapiens, UniProt P32519 1-619); settings: protein: recombinant; tags: N-terminal GST; dsDNA, one strand shown
Procedure, shortened: as §1

[6] = target: T5, EHF (Homo sapiens, UniProt Q9NZC4 1-300); settings: protein: recombinant; tags: N-terminal GST; dsDNA, one strand shown
T5 sequence: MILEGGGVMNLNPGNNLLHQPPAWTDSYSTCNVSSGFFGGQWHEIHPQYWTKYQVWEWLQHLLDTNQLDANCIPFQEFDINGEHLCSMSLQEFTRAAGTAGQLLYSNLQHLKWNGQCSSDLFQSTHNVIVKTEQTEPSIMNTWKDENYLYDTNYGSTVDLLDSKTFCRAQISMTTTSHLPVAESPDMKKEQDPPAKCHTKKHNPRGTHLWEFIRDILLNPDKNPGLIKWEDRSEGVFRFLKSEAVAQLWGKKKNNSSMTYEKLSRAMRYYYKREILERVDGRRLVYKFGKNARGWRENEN
Procedure, shortened: as §1

[7] = target: SPI1 (Homo sapiens, UniProt P17947 1-270); settings: protein: recombinant; tags: N-terminal GST; dsDNA, one strand shown
Procedure, shortened: as §1

[8] = target: SPIB (Homo sapiens, UniProt Q01892 1-262); settings: protein: recombinant; tags: N-terminal GST; dsDNA, one strand shown
Procedure, shortened: as §1

[9] = target: T6, ELK3 (Homo sapiens, UniProt P41970 1-407); settings: protein: recombinant; tags: N-terminal GST; dsDNA, one strand shown
T6 sequence: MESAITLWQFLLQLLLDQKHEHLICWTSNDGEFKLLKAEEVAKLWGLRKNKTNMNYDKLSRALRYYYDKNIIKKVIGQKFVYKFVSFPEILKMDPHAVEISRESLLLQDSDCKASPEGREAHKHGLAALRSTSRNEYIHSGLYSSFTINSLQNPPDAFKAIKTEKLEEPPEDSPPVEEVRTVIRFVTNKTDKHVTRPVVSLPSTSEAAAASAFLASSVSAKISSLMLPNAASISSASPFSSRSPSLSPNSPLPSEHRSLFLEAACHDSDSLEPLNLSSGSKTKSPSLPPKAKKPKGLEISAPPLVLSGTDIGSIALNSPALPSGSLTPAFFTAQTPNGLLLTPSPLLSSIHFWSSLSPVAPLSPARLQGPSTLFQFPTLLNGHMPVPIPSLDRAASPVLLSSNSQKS
Procedure, shortened: as §1

[10] = target: T7, FEV (Homo sapiens, UniProt Q99581 1-238); settings: protein: recombinant; tags: N-terminal GST; dsDNA, one strand shown
T7 sequence: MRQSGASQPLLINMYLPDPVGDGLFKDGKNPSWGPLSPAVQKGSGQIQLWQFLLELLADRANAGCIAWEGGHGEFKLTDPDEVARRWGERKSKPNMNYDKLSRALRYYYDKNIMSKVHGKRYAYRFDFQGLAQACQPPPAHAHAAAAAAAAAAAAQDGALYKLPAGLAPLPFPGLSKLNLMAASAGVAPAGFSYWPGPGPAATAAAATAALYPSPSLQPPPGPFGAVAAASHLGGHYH
Procedure, shortened: as §1

[11] = target: ETV5 (Homo sapiens, UniProt P41161 1-510); settings: protein: recombinant; tags: N-terminal GST; dsDNA, one strand shown
Procedure, shortened: as §1

[12] = target: HSF1 (Homo sapiens, UniProt Q00613 1-529); settings: protein: recombinant; tags: N-terminal GST; chain copies: 3; dsDNA, one strand shown
Procedure, shortened: as §1

[13] = target: T8, SPIC (Homo sapiens, UniProt Q8N5J4 1-248); settings: protein: recombinant; tags: N-terminal GST; dsDNA, one strand shown
T8 sequence: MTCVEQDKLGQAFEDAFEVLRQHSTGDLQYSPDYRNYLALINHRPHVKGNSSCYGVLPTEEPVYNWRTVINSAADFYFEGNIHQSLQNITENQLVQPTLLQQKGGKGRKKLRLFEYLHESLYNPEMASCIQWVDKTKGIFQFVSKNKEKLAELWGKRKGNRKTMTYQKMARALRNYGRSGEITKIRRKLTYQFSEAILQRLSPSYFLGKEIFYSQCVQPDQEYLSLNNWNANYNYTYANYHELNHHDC
Procedure, shortened: as §1

[14] = target: ELF4 (Homo sapiens, UniProt Q99607 1-663); settings: protein: recombinant; tags: N-terminal GST; dsDNA, one strand shown
Procedure, shortened: as §1

[15] = target: T9, ELK4 (Homo sapiens, UniProt P28324-2 1-405); settings: protein: recombinant; tags: N-terminal GST; dsDNA, one strand shown
T9 sequence: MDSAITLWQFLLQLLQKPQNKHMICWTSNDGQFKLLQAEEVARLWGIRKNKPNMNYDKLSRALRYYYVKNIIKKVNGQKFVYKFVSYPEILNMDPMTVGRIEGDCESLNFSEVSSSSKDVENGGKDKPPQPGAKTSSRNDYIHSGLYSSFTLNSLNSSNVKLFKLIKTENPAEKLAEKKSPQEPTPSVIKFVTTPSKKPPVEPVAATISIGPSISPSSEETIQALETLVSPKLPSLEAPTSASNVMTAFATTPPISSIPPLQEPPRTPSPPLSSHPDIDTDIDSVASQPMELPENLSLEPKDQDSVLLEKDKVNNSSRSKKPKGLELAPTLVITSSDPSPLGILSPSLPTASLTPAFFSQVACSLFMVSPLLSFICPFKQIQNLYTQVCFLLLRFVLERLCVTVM
Procedure, shortened: as §1

[16] = target: T10, ETV2 (Homo sapiens, UniProt O00321 1-342); settings: protein: recombinant; tags: N-terminal GST; dsDNA, one strand shown
T10 sequence: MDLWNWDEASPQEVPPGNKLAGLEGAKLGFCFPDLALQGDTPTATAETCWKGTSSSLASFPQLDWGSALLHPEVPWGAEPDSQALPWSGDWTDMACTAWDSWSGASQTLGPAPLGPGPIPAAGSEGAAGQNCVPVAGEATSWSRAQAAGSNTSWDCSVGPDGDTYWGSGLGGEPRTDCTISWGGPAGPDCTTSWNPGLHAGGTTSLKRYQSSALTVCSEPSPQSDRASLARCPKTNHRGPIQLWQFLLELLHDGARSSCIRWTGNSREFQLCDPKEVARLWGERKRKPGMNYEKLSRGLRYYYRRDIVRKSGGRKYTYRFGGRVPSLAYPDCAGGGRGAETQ
Procedure, shortened: as §1

[17] = target: T11, ELF3 (Homo sapiens, UniProt P78545 1-371); settings: protein: recombinant; tags: N-terminal GST; dsDNA, one strand shown
T11 sequence: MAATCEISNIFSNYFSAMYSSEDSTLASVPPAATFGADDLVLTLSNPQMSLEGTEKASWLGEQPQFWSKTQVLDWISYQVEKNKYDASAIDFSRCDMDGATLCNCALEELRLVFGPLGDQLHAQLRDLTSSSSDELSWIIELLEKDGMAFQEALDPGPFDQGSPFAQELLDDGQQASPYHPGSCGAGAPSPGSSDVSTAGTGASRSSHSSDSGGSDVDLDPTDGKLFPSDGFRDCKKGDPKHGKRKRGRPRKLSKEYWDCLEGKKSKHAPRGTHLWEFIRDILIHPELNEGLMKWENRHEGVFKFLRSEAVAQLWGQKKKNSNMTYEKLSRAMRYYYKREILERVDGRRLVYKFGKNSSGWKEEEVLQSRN
Procedure, shortened: as §1

[18] = target: CRX (Homo sapiens, UniProt O43186 1-299); settings: protein: recombinant; tags: N-terminal GST; dsDNA, one strand shown
Procedure, shortened: as §1

[19] = target: ETV1 (Homo sapiens, UniProt P50549 1-477); settings: protein: recombinant; tags: N-terminal GST; dsDNA, one strand shown
Procedure, shortened: as §1

Chain of CRX (O43186 whole entry): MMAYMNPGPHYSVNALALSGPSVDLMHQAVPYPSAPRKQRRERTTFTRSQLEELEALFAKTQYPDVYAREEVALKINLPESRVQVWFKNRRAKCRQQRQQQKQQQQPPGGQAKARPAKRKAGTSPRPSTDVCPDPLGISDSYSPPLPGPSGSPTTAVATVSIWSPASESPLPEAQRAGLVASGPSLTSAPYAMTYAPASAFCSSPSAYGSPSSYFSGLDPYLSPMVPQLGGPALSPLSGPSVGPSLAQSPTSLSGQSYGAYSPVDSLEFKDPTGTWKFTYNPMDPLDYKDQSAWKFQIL
Chain of ELF1 (P32519 whole entry): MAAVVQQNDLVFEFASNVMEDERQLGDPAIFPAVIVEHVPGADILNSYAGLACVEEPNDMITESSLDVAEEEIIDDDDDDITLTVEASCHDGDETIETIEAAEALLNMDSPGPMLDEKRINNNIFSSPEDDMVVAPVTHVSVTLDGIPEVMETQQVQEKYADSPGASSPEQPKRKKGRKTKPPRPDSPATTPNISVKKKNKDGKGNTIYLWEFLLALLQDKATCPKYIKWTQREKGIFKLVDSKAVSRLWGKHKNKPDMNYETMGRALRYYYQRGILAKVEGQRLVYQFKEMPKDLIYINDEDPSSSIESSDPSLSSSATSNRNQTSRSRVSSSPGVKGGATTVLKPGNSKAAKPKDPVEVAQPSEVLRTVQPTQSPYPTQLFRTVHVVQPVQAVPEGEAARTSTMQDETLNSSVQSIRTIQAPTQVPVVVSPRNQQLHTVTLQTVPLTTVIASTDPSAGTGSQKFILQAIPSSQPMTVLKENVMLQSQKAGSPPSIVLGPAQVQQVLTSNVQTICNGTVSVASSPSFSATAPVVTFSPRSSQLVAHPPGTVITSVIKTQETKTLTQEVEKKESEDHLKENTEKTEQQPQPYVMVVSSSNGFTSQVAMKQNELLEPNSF
Chain of ELF4 (Q99607 whole entry): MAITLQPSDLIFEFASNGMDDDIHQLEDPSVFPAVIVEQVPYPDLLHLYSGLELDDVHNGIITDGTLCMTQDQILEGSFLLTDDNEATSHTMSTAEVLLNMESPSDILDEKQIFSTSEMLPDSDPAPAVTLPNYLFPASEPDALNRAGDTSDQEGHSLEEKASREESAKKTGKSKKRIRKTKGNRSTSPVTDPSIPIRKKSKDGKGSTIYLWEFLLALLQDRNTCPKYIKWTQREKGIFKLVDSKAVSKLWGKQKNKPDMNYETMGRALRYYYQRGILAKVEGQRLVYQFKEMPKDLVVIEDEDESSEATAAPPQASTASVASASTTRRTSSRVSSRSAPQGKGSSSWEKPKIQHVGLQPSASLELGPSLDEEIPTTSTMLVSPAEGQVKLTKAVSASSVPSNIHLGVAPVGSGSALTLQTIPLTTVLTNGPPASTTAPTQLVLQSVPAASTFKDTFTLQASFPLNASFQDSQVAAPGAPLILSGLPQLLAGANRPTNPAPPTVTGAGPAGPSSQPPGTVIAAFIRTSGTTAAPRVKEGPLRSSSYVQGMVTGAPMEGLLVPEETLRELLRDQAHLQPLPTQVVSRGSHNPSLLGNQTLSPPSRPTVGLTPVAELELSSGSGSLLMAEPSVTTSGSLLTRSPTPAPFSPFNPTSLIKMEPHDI
Chain of ETV1 (P50549 whole entry): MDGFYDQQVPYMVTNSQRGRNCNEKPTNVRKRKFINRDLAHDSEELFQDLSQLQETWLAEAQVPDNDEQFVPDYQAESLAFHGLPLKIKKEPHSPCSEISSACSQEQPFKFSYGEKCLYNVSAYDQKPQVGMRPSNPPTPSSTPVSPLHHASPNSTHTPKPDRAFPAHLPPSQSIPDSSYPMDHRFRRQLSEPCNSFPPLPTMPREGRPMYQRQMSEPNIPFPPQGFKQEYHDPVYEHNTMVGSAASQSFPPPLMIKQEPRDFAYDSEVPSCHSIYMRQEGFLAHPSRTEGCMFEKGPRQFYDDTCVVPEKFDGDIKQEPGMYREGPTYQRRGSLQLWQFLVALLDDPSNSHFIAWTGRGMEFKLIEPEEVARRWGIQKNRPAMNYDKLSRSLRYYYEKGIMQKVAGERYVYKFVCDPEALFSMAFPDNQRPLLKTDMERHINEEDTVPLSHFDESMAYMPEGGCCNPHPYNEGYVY
Chain of SPIB (Q01892 whole entry): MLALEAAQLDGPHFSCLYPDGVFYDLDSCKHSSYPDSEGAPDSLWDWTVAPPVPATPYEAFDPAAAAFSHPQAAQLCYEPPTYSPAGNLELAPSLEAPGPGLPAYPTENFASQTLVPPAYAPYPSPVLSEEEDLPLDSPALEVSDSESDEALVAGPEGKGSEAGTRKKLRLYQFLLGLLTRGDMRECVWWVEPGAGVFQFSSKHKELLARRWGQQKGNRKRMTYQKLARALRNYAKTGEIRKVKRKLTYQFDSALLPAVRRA
Chain of HSF1 (Q00613 whole entry): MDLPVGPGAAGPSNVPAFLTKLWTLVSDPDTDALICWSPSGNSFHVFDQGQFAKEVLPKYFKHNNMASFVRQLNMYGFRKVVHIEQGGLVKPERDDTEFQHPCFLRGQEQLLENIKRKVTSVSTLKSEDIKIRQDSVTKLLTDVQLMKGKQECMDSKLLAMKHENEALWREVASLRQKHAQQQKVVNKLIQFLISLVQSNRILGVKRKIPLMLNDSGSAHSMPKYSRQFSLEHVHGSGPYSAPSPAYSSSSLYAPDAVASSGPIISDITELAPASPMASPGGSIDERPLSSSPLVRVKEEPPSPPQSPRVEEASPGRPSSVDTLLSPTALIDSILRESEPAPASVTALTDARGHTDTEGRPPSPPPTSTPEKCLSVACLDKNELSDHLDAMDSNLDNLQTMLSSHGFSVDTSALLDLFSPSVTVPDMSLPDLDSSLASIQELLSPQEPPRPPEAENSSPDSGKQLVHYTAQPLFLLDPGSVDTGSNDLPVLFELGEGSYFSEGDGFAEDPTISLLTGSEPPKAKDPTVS
Chain of ETV5 (P41161 whole entry): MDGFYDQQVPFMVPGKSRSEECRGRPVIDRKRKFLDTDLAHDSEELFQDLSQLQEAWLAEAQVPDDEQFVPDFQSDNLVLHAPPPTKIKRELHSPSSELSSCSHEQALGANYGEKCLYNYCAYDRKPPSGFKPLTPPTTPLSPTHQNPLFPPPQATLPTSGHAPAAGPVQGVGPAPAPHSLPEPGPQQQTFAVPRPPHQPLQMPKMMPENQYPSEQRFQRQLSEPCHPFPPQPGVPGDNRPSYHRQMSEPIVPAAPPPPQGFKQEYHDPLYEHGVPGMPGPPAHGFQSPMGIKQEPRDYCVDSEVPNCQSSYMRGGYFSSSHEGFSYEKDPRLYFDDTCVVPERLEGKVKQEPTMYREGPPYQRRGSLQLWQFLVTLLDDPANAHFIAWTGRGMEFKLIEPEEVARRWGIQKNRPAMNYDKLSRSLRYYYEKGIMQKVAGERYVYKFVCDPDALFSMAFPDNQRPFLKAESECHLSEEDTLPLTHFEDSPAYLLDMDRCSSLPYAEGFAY

For AATCTC, the binding signal [1] was 1.26 fold enrichment (6-mer frequency, TF over GST control), the binding signal [2] was 1.21 fold enrichment (6-mer frequency, TF over GST control) and the binding signal [3] was 1.28 fold enrichment (6-mer frequency, TF over GST control). The binding signal [4] was 1.19 fold enrichment (6-mer frequency, TF over GST control), the binding signal [5] was 1.16 fold enrichment (6-mer frequency, TF over GST control) and the binding signal [6] was 1.27 fold enrichment (6-mer frequency, TF over GST control). The binding signal [7] was 1.16 fold enrichment (6-mer frequency, TF over GST control), the binding signal [8] was 1.2 fold enrichment (6-mer frequency, TF over GST control) and the binding signal [9] was 1.15 fold enrichment (6-mer frequency, TF over GST control). For the same sequence, the binding signal [10] was 1.23 fold enrichment (6-mer frequency, TF over GST control), the binding signal [11] was 1.37 fold enrichment (6-mer frequency, TF over GST control) and the binding signal [12] was 2.13 fold enrichment (6-mer frequency, TF over GST control). The binding signal [13] was 1.13 fold enrichment (6-mer frequency, TF over GST control), the binding signal [14] was 1.25 fold enrichment (6-mer frequency, TF over GST control) and the binding signal [15] was 1.22 fold enrichment (6-mer frequency, TF over GST control). The binding signal [16] was 1.26 fold enrichment (6-mer frequency, TF over GST control), the binding signal [17] was 1.27 fold enrichment (6-mer frequency, TF over GST control) and the binding signal [18] was 2.5 fold enrichment (6-mer frequency, TF over GST control). For the same sequence, the binding signal [19] was 1.34 fold enrichment (6-mer frequency, TF over GST control).

— publication PMC7862700, “An all-to-all approach to the identification of sequence-specific readers for epigenetic DNA modifications on cytosine”
